# Results filed as inconclusive are left out. Where a call stands in place of a potency, no number is given. Values without a mark were called inactive. Activity calls are given as the source filed them. Calls come from the whole dose curve; as a rule, active = well fitted cell-killing curve with a large enough effect; inconclusive = small, poorly fitted or top-dose-only effect, or effect the other way; inactive = no such curve, though single readings can be large or run the other way.
# Assay: Viability qHTS for spleen associated tyrosine kinase inhibitor (SYKi) naive MV4-11 cells (AID 1963823); note: nearly all actives have a fitted effect of over 40% in size
# Settings: MV4-11 AML viability, CellTiter-Glo luminescence, 72 h; series mostly up to 45 µM
# Outline: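 Viability of MV4-11 AML cells lacking prior SYK inhibitor exposure is scored by CellTiter-Glo luminescence following 72 hr compound incubation at 37 C, 5% CO2, seeded at 500 cells per well.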
# Potency is the fitted concentration of half-maximal effect.
Compound,Potency,viability (% of control)
C/C1=C\CCC2=CC(OC2=O)C(C)(C)/C=C/C1=O (stereo not given),4.61 µM (active),
C/C=C(\C)C(=O)O[C@H]1[C@H](O)[C@]2(COC(C)=O)[C@H](O)C[C@]3(C)C(=CCC4[C@@]5(C)CC[C@H](O[C@@H]6O[C@H](C(=O)O)[C@@H](O[C@@H]7O[C@H](CO)[C@@H](O)[C@H](O)[C@H]7O)[C@H](O)[C@H]6O[C@@H]6O[C@H](CO)[C@@H](O)[C@H](O)[C@H]6O)[C@](C)(CO)C5CC[C@]43C)[C@@H]2CC1(C)C (stereo not given in full),,88% [at 9.25 µM]
COc1ccc(OC(=O)N(CC(=O)O)Cc2ccc(OCCc3nc(-c4ccccc4)oc3C)cc2)cc1,inactive,
C=C(C(=O)OC)C1C(O)CC2(C)C(=O)CCC(O)(CO)C2C1O (stereo not given),inactive,
CCN1/C(=C/C(C)=O)Sc2ccc(OC(C)=O)cc21,7.31 µM (active),
CC(C)CC(=O)O[C@@H]1OC=C(CO[C@@H]2O[C@H](CO[C@@H]3O[C@H](CO)[C@@H](O)[C@H](O)[C@H]3O)[C@@H](O)[C@H](O)[C@H]2O)[C@H]2C[C@H](O)[C@@H](CO)[C@@H]12,inactive,
COc1cc(NC(=O)Nc2cccc(CNC(=O)O[C@H]3CCOC3)c2)ccc1-c1cnco1,1.3 µM (active),
C[C@H](O)[C@H](O)/C=C/c1cccc(O)c1CO,inactive,
CC1=C[C@H](O)[C@H]2C(C)(C)CCC[C@]2(C)[C@@]1(O)CO,inactive,
NCCOCCOCCNC(=O)Cc1ccc(Nc2nc(NCc3ccc(F)cc3)nc(NCC3CCCCC3)n2)cc1,2.31 µM (active),
